Drawing on PubChem BioAssay (NCATS), this text covers Potency, outcome and activity change, negative = cytotoxicity for 22 compounds.

Experiment [1] has as its system NIH3T3. Nature of the experiment: qHTS assay to identify novel small-molecules to repurpose for Merkel cell carcinoma treatment (AID 1296009). Note: nearly all actives have a fitted effect of over 60% in size. The settings on record: MCC and control cell lines, CellTiter-Glo viability, 72 h; series mostly up to 44.8 µM. The method, boiled down:
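After compound transfer in DMSO, plates were kept 72 hr at 37 degree celsius. Luminescent ATP signal from CellTiter-Glo served as viability measure, normalized against DMSO and no-cell controls.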
In general terms: In qHTS, concentration-response curves come from the screen itself.

For experiment [2], the system named is C33A. Briefly: Primary qHTS to identify gynecologic anti-cancer compounds using libraries of approved drugs and bioactive compounds (AID 1345084). For activity change, negative = cytotoxicity: % is set by controls: 0 for no effect and ±100 for the full control effect. Note: nearly all actives have a fitted effect of over 55% in size. Conditions: Gynecologic cancer cell panel viability, ATPlite luminescence, 48 h; series mostly up to 57.5 µM. The method, boiled down: (§1)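 Luminescence from the ATPlite ATP-monitoring reagent indicates viable cell number; lower signal means cytotoxicity. Cells received compound 16 h after seeding and were exposed for 48 h across five concentrations.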

Experiment [3] relates to CAOV3. The description is as above. Conditions: Gynecologic cancer cell panel viability, ATPlite luminescence, 48 h; series mostly up to 57.5 µM. Summed up:
as §1
In general terms: Cellular ATP, detected with luciferase, serves as a proxy for viable cell number.

For experiment [4], the system named is CASKI. Described as above. The settings on record: Gynecologic cancer cell panel viability, ATPlite luminescence, 48 h; series mostly up to 57.5 µM. The method, boiled down:
as §1

Experiment [5] concerns Es-2. The experiment is described as above. Conditions: Gynecologic cancer cell panel viability, ATPlite luminescence, 48 h; series mostly up to 57.5 µM. Summed up:
as §1

For experiment [6], the system named is HeLa. The description is as above. Conditions: Gynecologic cancer cell panel viability, ATPlite luminescence, 48 h; series mostly up to 57.5 µM. The method, boiled down:
as §1

Experiment [7] deals with Hek293T. The description is as above. Conditions: Gynecologic cancer cell panel viability, ATPlite luminescence, 48 h, control line for the selectivity index; series mostly up to 57.5 µM. Summed up: as §1
In experiment [8] the test system is JEG-3. Described as above. Conditions: Gynecologic cancer cell panel viability, ATPlite luminescence, 48 h; series mostly up to 57.5 µM. The method, boiled down:
as §1

The structures appear in SMILES notation. Inconclusive results are not listed. Values without a mark were called inactive. Active and inactive are the calls of the source. Calls come from the whole dose curve; as a rule, active = well fitted curve in the direction sought with a large enough effect; inconclusive = small, poorly fitted or top-dose-only effect, or another doubt; inactive = no such curve, though single readings can be large; an effect the other way counts as inactive or inconclusive.
Potency is the fitted concentration of half-maximal effect.

For the compound `CC1(C)C2CCC(CO[C@@H]3O[C@H](CO[C@@H]4OC[C@](O)(CO)[C@H]4O)[C@@H](O)[C@H](O)[C@H]3O)C1C2` (some centres not stated), the Potency entry in experiment [1], in experiment [2], in experiment [3], in experiment [4], in experiment [5] and in experiment [6] was “inactive” throughout. Moreover, the Potency entry in experiment [7] and in experiment [8] was “inactive” in each case.

As for `CC(=O)O[C@@H]1CC[C@@]2(C)C(CC[C@]3(C)C2[C@H](O)C=C2[C@H]4[C@@H](C)[C@H](C)CC[C@]4(C)CC[C@]23C)[C@@]1(C)C(=O)O` (some centres not stated), the Potency entry in experiment [1], in experiment [2], in experiment [3], in experiment [4], in experiment [5] and in experiment [6] was “inactive” each time. Moreover, the Potency entry in experiment [7] and in experiment [8] was “inactive” throughout.

`CC1CCCC(O)CCC/C=C/c2cc(OS(=O)(=O)O)cc(O)c2C(=O)O1` (configuration not stated): the Potency entry in experiment [1], in experiment [2], in experiment [3], in experiment [4], in experiment [5] and in experiment [6] was “inactive” in each case. Besides, the Potency entry in experiment [7] and in experiment [8] was “inactive” in each case.

As to `CCCN1CCC=C(c2cc(-c3ccc(C)cc3)no2)C1`, the Potency result in experiment [1], in experiment [2], in experiment [3], in experiment [4], in experiment [5] and in experiment [6] was “inactive” in each case. Moreover, the Potency result in experiment [7] and in experiment [8] was “inactive” throughout.

`C=C1CC[C@@H]2[C@](C)(CO)[C@H](O)CC[C@@]2(C)[C@@H]1CC(O)C1=CCOC1=O` (some centres not stated): the Potency result in experiment [1], in experiment [2], in experiment [3], in experiment [4], in experiment [5] and in experiment [6] was “inactive” each time. Besides, the Potency entry in experiment [7] and in experiment [8] was “inactive” each time.

Regarding `CO[C@H]1O[C@@H]2O[C@@]3(C)CCC4[C@H](C)CCC([C@H]1C)[C@]42OO3` (some centres not stated), the Potency result in experiment [1], in experiment [2], in experiment [3], in experiment [4], in experiment [5] and in experiment [6] was “inactive” in each case. In addition, the Potency entry in experiment [7] and in experiment [8] was “inactive” throughout.

Consider `CC[C@H](C)/C=C(C)/C=C/C1=CC2=C(Cl)C(=O)[C@](C)(O)[C@H](OC(C)=O)[C@H]2CO1`, for which the Potency result in experiment [1], in experiment [2], in experiment [3], in experiment [4], in experiment [5] and in experiment [6] was “inactive” in each case. The Potency entry in experiment [7] and in experiment [8] was “inactive” each time.

Turning to `O=C([C@@H](Cc1cccc(C(F)(F)F)c1)NS(=O)(=O)c1cc(F)c2c(c1)CCNC2)N1CCCC1`, the Potency entry in experiment [1], in experiment [2], in experiment [3], in experiment [4], in experiment [5] and in experiment [6] was “inactive” each time. Moreover, the Potency result in experiment [7] and in experiment [8] was “inactive” in each case.

Turning to `N[C@@H]1c2cccnc2[C@H](OC(=O)N2CCC(n3c(=O)[nH]c4ncccc43)CC2)CC[C@H]1c1cccc(F)c1F`, the Potency entry in experiment [1], in experiment [2], in experiment [3], in experiment [4], in experiment [5] and in experiment [6] was “inactive” in each case. In addition, the Potency entry in experiment [7] and in experiment [8] was “inactive” throughout.

With `COc1ccc2cc(-c3cc(-c4cc(Cl)cc(Cl)c4)nn3C(C)c3ccc(C(=O)NCCC(=O)O)cc3)ccc2c1` (configuration not stated), the Potency result in experiment [1], in experiment [2], in experiment [3], in experiment [4], in experiment [5] and in experiment [6] was “inactive” each time. Further, the Potency entry in experiment [7] and in experiment [8] was “inactive” each time.

For `Fc1ccc2c(CCNCc3cccc(OCC(F)(F)C(F)F)c3)c[nH]c2c1`, the Potency entry in experiment [1], in experiment [2], in experiment [3], in experiment [4], in experiment [5] and in experiment [6] was “inactive” each time. The Potency result in experiment [7] and in experiment [8] was “inactive” each time.

In the case of `C=C[C@H](/C=C\c1ccc(O)cc1)c1ccc(O)cc1`, the Potency entry in experiment [1], in experiment [2], in experiment [3], in experiment [4], in experiment [5] and in experiment [6] was “inactive” in each case. Further, the Potency entry in experiment [7] and in experiment [8] was “inactive” in each case.

As to `CC[N+]1(C/C2=C/CCCCCC2)CCC(NC(=O)C2c3cc(Cl)ccc3Oc3ccc(Cl)cc32)CC1` (configuration not stated), the Potency entry in experiment [1], in experiment [2], in experiment [3], in experiment [4], in experiment [5] and in experiment [6] was “inactive” each time. For the same compound, the Potency result in experiment [7] and in experiment [8] was “inactive” each time.

Turning to `O=C(Nc1ccccc1C(=O)Nc1ccc(CCO)cc1)c1ccc([N+](=O)[O-])cc1`, the Potency entry in experiment [1], in experiment [2], in experiment [3], in experiment [4], in experiment [5] and in experiment [6] was “inactive” in each case. Also, the Potency entry in experiment [7] and in experiment [8] was “inactive” each time.

Consider `Cc1cc(C)c(S(=O)(=O)n2cc(C)cc2C)c(C)c1`, for which the Potency entry in experiment [1], in experiment [2], in experiment [3], in experiment [4], in experiment [5] and in experiment [6] was “inactive” in each case. Besides, the Potency result in experiment [7] and in experiment [8] was “inactive” throughout.

As to `CCCNCCc1ccc(NS(=O)(=O)c2ccc(OC(F)(F)F)cc2)cc1`, the Potency entry in experiment [1], in experiment [2], in experiment [3], in experiment [4], in experiment [5] and in experiment [6] was “inactive” in each case. For the same compound, the Potency entry in experiment [7] and in experiment [8] was “inactive” throughout.

On to `O=C(NCCN1CCC(n2c(=O)[nH]c3ccccc32)CC1)c1cc2cc(F)ccc2[nH]1`, for which the Potency entry in experiment [1], in experiment [2], in experiment [3], in experiment [4], in experiment [5] and in experiment [6] was “inactive” throughout. Also, the Potency entry in experiment [7] and in experiment [8] was “inactive” each time.

With `CC[C@@H](C)Nc1cc(C(=O)NC2CC3CC[C@@H](C2)N3c2ccc(C(=O)C3CC3)cn2)c(C)cc1C(N)=O` (some centres not stated), the Potency is 184 nM (active) in experiment [1], 794 nM (active) in experiment [3] and 316 nM (active) in experiment [7].

As to `CCN(Cc1ccccc1)C(=O)Cn1c(=O)n(C)c2cnc(-c3ccccc3)nc21`, the Potency entry in experiment [1], in experiment [2], in experiment [4], in experiment [5], in experiment [6] and in experiment [7] was “inactive” in each case. Besides, the Potency result in experiment [8] was “inactive”.

As to `COC1CC(O[C@H]2CC[C@]3(C)C4CC[C@]5(C)C(C6=CC(=O)OC6)=CCC56OC46CC[C@@H]3C2)OC(C)C1O[C@@H]1O[C@H](CO[C@@H]2O[C@H](CO)[C@@H](O)[C@H](O)[C@H]2O)[C@@H](O)[C@H](O)[C@H]1O` (some centres not stated), in experiment [1], the outcome is “inactive [at 9.27 µM]”. For the same compound, the Potency was 2820 nM (active) in experiment [2], 3160 nM (active) in experiment [5], 3550 nM (active) in experiment [6] and 2820 nM (active) in experiment [7]. In experiment [4], the activity change, negative = cytotoxicity was -27.8% [at 11.6 µM].

With `C/C=C(\C)[C@@H]1C(C)=C[C@@H]2[C@H]([C@@H]1/C=C/C=C/C(=O)O)[C@@H](C)CC[C@@H]2O`, in experiment [2], the Potency entry is “inactive”.

On to `Cc1cc2c(F)c(Oc3ncnn4cc(OCC(C)OC(=O)C(C)N)c(C)c34)ccc2[nH]1` (configuration not stated), for which the Potency entry in experiment [2], in experiment [3], in experiment [4] and in experiment [5] was “inactive” each time.
